Source: PubChem BioAssay (Tox21)
Values joined by “and” are separate entries in the source; they are usually repeats but may differ in a detail not shown here. Equal entries are not always repeated. Records with an inconclusive call do not appear. Entries that show only a call come without a potency. Active and inactive are the calls of the source. The call rests on the fitted dose curve; in most records, active means well fitted activation curve with a large enough effect in the repeat runs; inconclusive means weak or mixed curves; inactive means no such curve, though single readings can be large or run the other way.

Target: Aryl hydrocarbon receptor (Homo sapiens) (UniProt P35869)
Assay: qHTS assay to identify small molecule that activate the aryl hydrocarbon receptor (AhR) signaling pathway (AID 743085); further: nearly all actives have a fitted effect of over 15% in size;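 on activation: HG2L7.5c1 human HepG2 liver cells with stably integrated DRE-driven firefly reporter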
Conditions: HepG2 AhR-luc (HG2L7.5c1), luciferase, 24 h; series mostly up to 70.3 µM
How it was run: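 Compounds were tested in HepG2 hepatocellular carcinoma cells harbouring a stably integrated luciferase gene under control of 20 DREs. Increased reporter signal after 24 h treatment at 37C was taken as AhR activation.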
Potency means the concentration at half of the fitted maximal effect.

Sequence of Aryl hydrocarbon receptor (Homo sapiens) (P35869 whole entry, looked up): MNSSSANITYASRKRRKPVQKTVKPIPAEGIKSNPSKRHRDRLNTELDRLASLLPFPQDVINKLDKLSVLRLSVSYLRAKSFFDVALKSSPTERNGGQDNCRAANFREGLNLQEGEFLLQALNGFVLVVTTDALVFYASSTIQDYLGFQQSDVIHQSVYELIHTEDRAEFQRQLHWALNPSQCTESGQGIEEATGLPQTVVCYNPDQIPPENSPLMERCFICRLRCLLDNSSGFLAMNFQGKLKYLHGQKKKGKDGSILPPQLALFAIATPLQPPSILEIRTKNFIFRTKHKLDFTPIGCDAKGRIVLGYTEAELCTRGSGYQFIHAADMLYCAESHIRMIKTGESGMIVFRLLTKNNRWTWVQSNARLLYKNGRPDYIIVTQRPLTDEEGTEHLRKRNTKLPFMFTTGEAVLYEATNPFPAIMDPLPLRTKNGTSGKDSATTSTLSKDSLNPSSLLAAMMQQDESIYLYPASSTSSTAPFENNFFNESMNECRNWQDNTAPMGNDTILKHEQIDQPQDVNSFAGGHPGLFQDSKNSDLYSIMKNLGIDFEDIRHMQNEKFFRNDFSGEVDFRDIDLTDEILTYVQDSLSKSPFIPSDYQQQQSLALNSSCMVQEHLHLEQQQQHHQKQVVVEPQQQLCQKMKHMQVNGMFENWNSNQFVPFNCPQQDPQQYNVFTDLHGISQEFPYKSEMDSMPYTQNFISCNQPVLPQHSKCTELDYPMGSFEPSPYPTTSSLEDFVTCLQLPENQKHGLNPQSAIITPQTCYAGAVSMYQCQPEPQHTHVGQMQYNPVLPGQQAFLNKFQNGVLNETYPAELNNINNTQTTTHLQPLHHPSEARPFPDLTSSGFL

Structure (SMILES)	Potency
N[C@@H](CCC(=O)O)C(=O)O	inactive
CC(C)C1CCC(O)CC1 (stereo not drawn)	inactive
CO[C@@]1(NC(=O)CSC[C@@H](N)C(=O)O)C(=O)N2C(C(=O)O)=C(CSc3nnnn3C)CS[C@@H]21	inactive
CCCCN1C=CN(C)C1	inactive
CC(C#N)(CCC(=O)O)N=NC(C)(C#N)CCC(=O)O (stereo not drawn)	inactive
NS(=O)(=O)Cc1noc2ccccc12	inactive
O=S(=O)(O)c1cc(O)c(O)c(S(=O)(=O)O)c1	inactive
[O-][n+]1cccc(CO)c1	inactive
O=C(O)CC(C(=O)O)S(=O)(=O)O (stereo not drawn)	inactive
NC(CCC(=O)O)C(=O)O (stereo not drawn)	inactive
c1ccc(Cc2ccccc2)cc1	inactive
NCCCC[C@H](N[C@@H](CCc1ccccc1)C(=O)O)C(=O)N1CCC[C@H]1C(=O)O	inactive
CC(=O)c1ccccc1[N+](=O)[O-]	inactive
Nc1ccncc1N	2.66 µM (active)
CCOC(=O)c1cnc2c(cnn2CC)c1NN=C(C)C	29.8 µM (active)
CN1CC(=O)N/C1=N/C(=O)Nc1cccc(Cl)c1	26.6 µM (active) and 1.68 µM (active)
CC(=O)O[C@@]12CO[C@@H]1C[C@H](O)[C@@]1(C)C(=O)[C@H](O)C3=C(C)[C@@H](OC(=O)[C@H](O)[C@@H](NC(=O)OC(C)(C)C)c4ccccc4)C[C@@](O)([C@@H](OC(=O)c4ccccc4)[C@H]21)C3(C)C	inactive
COc1cc(C(=O)NCc2ccc(OCCN(C)C)cc2)cc(OC)c1OC	inactive
O=[N+]([O-])c1ccc(/C=N\O)o1	inactive

Structure (SMILES)	Potency
CCN[C@@H]1C[C@H](N)[C@@H](OC2OC(CN)=CCC2N)[C@H](O)[C@H]1O[C@H]1OC[C@](C)(O)[C@H](NC)[C@H]1O (stereo partly drawn)	inactive
CC(C)(C)C(=O)Oc1ccc(S(=O)(=O)Nc2ccccc2C(=O)NCC(=O)O)cc1	11.9 µM (active)
CN(C)CCCN(C)CCCN(C)C	inactive
CC(=O)NC(=O)c1ccccc1O	inactive
CCC(C(=O)NC(=O)NC(C)=O)c1ccccc1 (stereo not drawn)	inactive
O=C(O)CCSCCC(=O)O	inactive
CCC(C)(CCCC(C)C)OC(C)=O (stereo not drawn)	inactive
CC(=O)Nc1ccc(OCC(O)CNC(C)C)cc1 (stereo not drawn)	inactive
CN(C)[C@@H]1C(=O)C(C(=O)NCN2CCCC2)=C(O)[C@@]2(O)C(=O)C3=C(O)c4c(O)cccc4[C@@](C)(O)C3C[C@@H]12 (stereo partly drawn)	inactive
O=C(CO)[C@@H](O)[C@H](O)[C@@H](O)CO	inactive
COC(=O)Nc1ccc(Cl)c(Cl)c1	60.8 µM (active)
CNCCO	inactive
CCCc1ncc(C[n+]2ccccc2C)c(N)n1	inactive
CCCCCCCCCCCCCCCCCCO	inactive
COc1cc(C(=O)OC(COCCC(C)C)CN2CCOCC2)cc(OC)c1OC (stereo not drawn)	inactive
CCC1C(=O)OCC1Cc1cncn1C (stereo not drawn)	inactive
CCCOC(=O)CC	inactive
CCC(=O)OCc1ccccc1	inactive
CCOc1ccccc1OCC	inactive
